We go through 95 compounds from PubChem BioAssay AID2315 (National Center for Advancing Translational Sciences (NCATS), 2010).

The whole screen tested about 290,000 compounds, of which about 27,000 (9.3%) were called active. This is one part of a sample in which actives are shown more often than they occur. Unmarked numbers belong to inactive results. Cut-off read from the data, not from the text of the source: active = inhibition mostly above about 28% (no sharp cut-off); inactive = mostly below about 43%.

The nature of this assay: A qHTS for Small Molecule Inhibitors of Shiga Toxin. Note: 0% is about no effect. As to conditions: Vero cells, Shiga toxin protein synthesis inhibition reporter; at 38.7 µM, active compounds read high.
Turning to `Cc1ccc(N2CCN(C(=O)c3cccs3)CC2)c(C)c1`, the inhibition (in general, the change of the read-out against control, counted positive when it falls) was 8.46%.
In the case of `Nc1ccc(Nc2ccccc2)cc1` it was -17%.
In the case of `COC(=O)c1sccc1N/N=C(\C)c1ccc(F)c(Cl)c1` it was -5.96%.
With `Cc1nc(N2CCCCC2)sc1C=O`, the inhibition is 17.8%.
With `CCCCNC(=O)c1cn(CC)c2cc(N3CCN(C(=O)c4ccco4)CC3)c(F)cc2c1=O` the figure was -7.36%; with `Cc1ccc(NC(=O)c2cccs2)cc1S(=O)(=O)N(C)C`, 30%.
Consider `Cc1ccc(OCC(=O)Nc2ccc(N3CCN(C(=O)c4ccco4)CC3)cc2)c(C)c1`, for which the inhibition is -6.09%.
On to `COc1ccc(C2c3[nH]c4ccccc4c3C[C@H]3C(=O)N(CC(C)C)CC(=O)N23)c(OC)c1` (stereo not given in full), for which the inhibition was -6.17%.
For the compound `COc1ccccc1Oc1ccc(N2CC(C(=O)OCC(=O)c3ccc(F)cc3)CC2=O)cc1` (stereo not given), the inhibition is 7.33%.
Take `Cc1ccc(Nc2nnc(SCC(=O)c3cc4ccccc4o3)s2)cc1C`: the inhibition is 19.8%.
With `S=C(Nc1cccc(Cl)c1)Nc1ccc2cn[nH]c2c1`, the inhibition was 34.5%.
In the case of `CCCC(=O)n1nc(-c2ccccc2)nc1N`, the inhibition was 17.2%.
As to `CNC(=O)COC(=O)c1cc(-c2ccc(OC)cc2)nc2ccccc12`, the inhibition is 54.5% (active).
Turning to `Cc1csc(=Nc2ccccc2)n1CCO`, the inhibition was -5.67%.
As for `CN(c1ccccc1)c1ccc(/C=c2\s/c(=C(/C#N)C(=O)C(C)(C)C)n(Cc3ccco3)c2=O)cc1`, the inhibition was -15.7%.
With `NS(=O)(=O)c1ccc(NC(=S)NC(=O)c2cccnc2)cc1` the figure was -16%; with `CCN(CC)c1ccc(/C=N/NC(=O)CNC(=O)c2cccnc2)cc1`, -12.8%.
Regarding `O=C(N/C(=C\c1ccc([N+](=O)[O-])cc1)C(=O)N1CCOCC1)c1cccc(Br)c1`, the inhibition is -35.2%.
As to `COc1cc(NC(=O)C2CCN(c3cnccn3)CC2)cc(OC)c1`, the inhibition was -1.63%.
Take `CCCc1cc(=O)[nH]c(SCC(=O)Nc2sc3c(c2C#N)CCCC3)n1`: the inhibition is -2.72%.
Take `COc1cccc(/C(C)=N/Nc2ncc(Cl)cc2Cl)c1`: the inhibition is 38.2% (active).
On to `COc1ccc(C2Nc3ccccc3C(=O)N2Cc2ccccc2)cc1Cn1nnc2ccccc21` (stereo not given), for which the inhibition was -22.2%.
On to `CCOc1ccc(NC(=S)N2CCCCCC2)cc1`, for which the inhibition was 29.7%.
Take `COC(=O)c1c(C)[nH]c(C(=O)/C=C/c2ccc(Cl)cc2)c1C`: the inhibition was 54.7% (active).
For `CCCCC(=O)NCc1ccc(F)cc1`, the inhibition is 21.3%.
In the case of `COC(=O)c1cccc(C(=O)N2CCC(CCC(=O)NCc3ccc(F)cc3)CC2)c1`, the inhibition was -4.62%.
In the case of `CCC(CC)c1nnc(NC(=O)C2CCN(C(=O)c3ccco3)CC2)s1` it was 4.71%; in that of `O=C1CSC(=S)N1c1ccc(O)cc1`, -10.4%; in that of `Cc1ccc2c(c1)c1ncn(CCC3=CCCCC3)c(=O)c1n2C`, 1.3%.
In the case of `Cc1ccc(NC(=O)c2ccc(Oc3ncccn3)cc2)cc1`, the inhibition is 54.9% (active).
With `COc1ccc(C(=O)NC2CC2)cc1OC1CCN(C/C=C/c2ccccc2)CC1` the figure was -9.42%; with `Cc1ccc2c(CSc3nncs3)cc(=O)oc2c1`, 120% (active).
With `COc1cccc(CCNC(=O)c2cccc(NC(=O)C3=C(C)OCCS3)c2)c1` the figure was -2.41%; with `C=CCc1cccc2cc(C(=O)OCC)c(=O)oc12`, 2.24%; with `COC(=O)c1c(NC(=O)C2CC(C)=C(C)CC2C(=O)O)sc2c1CCCCC2` (stereo not given), -7.33%.
Regarding `CCCSc1nsc(N)n1`, the inhibition is 11%.
Turning to `COc1ccc(NC(=O)c2cn(-c3ccccc3)nc2SC)cc1`, the inhibition was 43.3% (active).
Turning to `Cc1cc(C(=O)CSc2nc(N)cc(=O)[nH]2)c(C)n1-c1cccc(F)c1`, the inhibition is 3.21%.
As to `COCc1cc(=O)n2[nH]c(C)c(-c3ccccc3)c2n1`, the inhibition is 8.24%.
Consider `Nc1ncc(CN2CCCC(C(=O)Nc3ccc(-c4ccco4)cc3)C2)cn1` (stereo not given), for which the inhibition was 1.36%.
For `O=C(c1ccc(F)cc1)N1CCC(n2nnc3ccccc32)CC1`, the inhibition was 111% (active).
`CN(Cc1ccccc1)C(=O)c1ccc(COc2ccccc2)cc1`: the inhibition is 12.4%.
With `Cn1c(CCCOc2ccc(Cl)cc2Cl)n[nH]c1=S` the figure was 57.3% (active).
Take `CCn1ccnc1CN(C)C(=O)c1cc(COc2ccc(Cl)cc2OC)on1`: the inhibition was 49.5% (active).
With `Cc1ccc(OCc2n[nH]c(=S)n2-c2ccc(C)cc2)cc1`, the inhibition was -9.95%.
For the compound `CC1CCc2c(sc3nc4n(c(=O)c23)CCS4)C1` (stereo not given), the inhibition is 33.9%.
As for `COc1cccc(Nc2ncccc2C(=O)O)c1`, the inhibition is 96.7% (active).
For the compound `CC(=O)c1ccc(N2CCN(S(=O)(=O)c3c(C)[nH]c(=O)[nH]c3=O)CC2)cc1`, the inhibition is 16.6%.
Take `CCCOc1ccc(/C=N/NC(=O)C2CC2)c(OCCC)c1`: the inhibition is -6.76%.
Regarding `Cc1ccccc1-c1nc(CS(=O)(=O)CC(=O)NC(C)c2ccccc2)c(C)o1` (stereo not given), the inhibition was -2.18%.
Take `O=S(O)S(=O)(=O)O`: the inhibition is 6.15%.
Regarding `Cc1cc(CO)nn1-c1ccc([N+](=O)[O-])cc1`, the inhibition is 12.4%.
For the compound `Cc1cc(Cl)ccc1OCCCC(=O)NCc1ccncc1`, the inhibition is 14.6%.
With `Cc1ccc(CNC(=O)CCN2C(=O)[C@@H]3Cc4ccccc4CN3C2=O)cc1` the figure was 8.09%; with `Cc1onc(NC(=O)c2ccc([N+](=O)[O-])o2)c1Br`, 71.2% (active).
As to `Cc1ccc(-c2ccnc3[nH]n(-c4ccccc4)c(=O)c23)cc1`, the inhibition is 17.7%.
Turning to `COc1ccc(/C(C)=N/N2CCOCC2)c(O)c1`, the inhibition was 47.1% (active).
In the case of `C/C=C(/C)C(=O)O[C@@H]1c2cc3c(c4c2[C@@]2(CO4)C(=O)C(OC)=C(OC)C=C2C[C@@H](C)[C@H]1C)OCO3` it was -12.4%; in that of `COc1ccc(N2CCN(C(=O)c3ccc(N4CCCCS4(=O)=O)cc3)CC2)cc1`, 3.75%; in that of `Cc1nc2sccn2c(=O)c1S(=O)(=O)NCCc1ccccc1`, -9.77%.
In the case of `O=C(NCCCn1ccnc1)C(=O)c1cn(CC(=O)N2CCCCCC2)c2ccccc12` it was -6.62%.
As for `CCn1c(=S)sc2c(=O)n(CC(=O)Nc3ccc(OC)cc3)c(C)nc21`, the inhibition was -8.22%.
For the compound `COc1ccc(/C(N)=N/OC(=O)CCCc2ccccc2)cc1`, the inhibition was 89.8% (active).
Take `COC(=O)[C@]1(S(=O)(=O)c2ccccc2)C[C@@H]2ON=C(c3ccc(OC)cc3)[C@@H]2C1`: the inhibition was 13.5%.
As for `Cn1nc(-c2ccccc2)c2cc([N+](=O)[O-])ccc21`, the inhibition is -6.77%.
Turning to `O=C(NCCc1ccc(F)cc1)c1n[nH]c2ccccc12`, the inhibition was 69.4% (active).
In the case of `CC(=O)N1c2ccc(S(=O)(=O)NCCC(=O)N(C)C3CCCCC3)cc2CC1C` (stereo not given) it was 2.29%; in that of `CN(C(=O)CC1C(=O)NCCN1Cc1ccc2ccccc2c1)C1CCOCC1` (stereo not given), -0.828%; in that of `CN(C)C(=O)Oc1ccc2c(c1)O/C(=C\c1ccccc1)C2=O`, 62% (active).
For the compound `Cc1nc(C)c(-c2nnc(-c3cccc(S(=O)(=O)N(C)C)c3)o2)cc1C(=O)NN`, the inhibition is 3.74%.
For `CCOc1cc(C(=S)N2CCOCC2)ccc1O`, the inhibition was -8.19%.
`Cc1cccc(NS(=O)(=O)c2ccc([N+](=O)[O-])cc2)n1`: the inhibition is 12.1%.
On to `COc1ccc(/C=C2\SC(=S)N(CC(=O)NNC(=O)c3ccncc3)C2=O)cc1`, for which the inhibition is 30.3%.
For the compound `CCOC(=O)C1CCN(S(=O)(=O)c2c(C)noc2C)CC1`, the inhibition was 30.7%.
Regarding `COc1ccc(CCn2c(=N)c(C(=O)NCC3CCCO3)cc3c(=O)n4cccc(C)c4nc32)cc1OC` (stereo not given), the inhibition is 2.54%.
Turning to `Cc1cccnc1NC(=O)c1cccc(S(=O)(=O)N2CCN(c3ccc(F)cc3)CC2)c1`, the inhibition was -9.4%.
Consider `COc1cc(/C=N\Nc2nc(-c3cccs3)c(NC(C)=O)s2)ccc1O`, for which the inhibition is 34%.
As for `Cc1ccc(NC(=O)C(CC(=O)O)C2CCCO2)c(C)c1` (stereo not given), the inhibition is -1.94%.
On to `COc1ccc(C)cc1NC(=O)NCCCCc1ccccc1`, for which the inhibition was 14.6%.
Consider `Cc1ccc2nc(/C(C#N)=C\c3ccc(OC(=O)c4cccs4)cc3)[nH]c2c1`, for which the inhibition was 52.8% (active).
Consider `Cc1nn(CC(=O)NCCc2ccccc2)c(=O)c2cc3occc3n12`, for which the inhibition is -3%.
With `CCOc1cccc(NC(=O)C2CCCN(S(=O)(=O)c3ccc(OC)cc3)C2)c1` (stereo not given) the figure was -14.4%; with `CCN(CCCNC(=O)c1ccc2c(c1)NC(=O)CN2C)c1cccc(C)c1`, -5.92%; with `COc1ccc(CNc2ccc3c(c2)CCC3)cc1OC`, 37.9%.
With `COc1ccccc1C(=O)NC(=S)Nc1ccccc1N1CCCCC1`, the inhibition was 39.8% (active).
Turning to `CCOC(=O)Cc1csc(SCc2cc(=O)oc3cc(O)ccc23)n1`, the inhibition was -5.09%.
Turning to `COc1ccc(OCCCC(=O)NCCc2ccccc2)cc1`, the inhibition was -4.42%.
On to `CCOC(=O)c1csc(CCNC(=O)c2oc3c(Cl)cc(C)cc3c2C)n1`, for which the inhibition was 43.9%.
For `COC(=O)c1cccc(C(=O)N2CCCC(Nc3ccc4c(c3)OCCO4)C2)c1` (stereo not given), the inhibition was 2.25%.
In the case of `CCC(NC(=O)C1CCCC1)c1ccc(C)cc1` (stereo not given), the inhibition is -3.88%.
In the case of `COc1ccc(-n2ncc3c(N4CCCc5ccccc54)ncnc32)cc1`, the inhibition is 113% (active).
With `CC(C)c1ccc(/C=C2\NC(=O)NC2=O)cc1` the figure was 38.8%; with `Cc1nc(SCC(=O)Nc2cc(C)on2)c2c3c(sc2n1)CCCC3`, 21.2% (active); with `Cc1cnc(NC(=O)c2ccccn2)s1`, 11.7%.
Consider `CC(C)c1cc(C(N)=O)c(NC(=O)c2cccc(COc3ccc(Br)cc3)c2)s1`, for which the inhibition was 199% (active).
